Screening results: PubChem BioAssay, National Center for Advancing Translational Sciences (NCATS)
A selection: hits, their analogues and other compounds. The true share with any hit is near 21%.
Pf growth 96h: P. falciparum growth inhibition at 96 hours; Potency, µM (series often up to 28.7 µM), inactives show at the highest dose activity change, negative = inhibition, actives largely listed as inhibitors; 320,000 tested, 6.9% active; P. falciparum luciferase reporter growth, 96 h; also: potency is read from the fitted curve at half-maximal effect; % is scaled to controls: 0 for no effect and ±100 for the full control effect
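Parasite growth measured via integrated firefly luciferase reporter in P. falciparum. Infected erythrocytes at 2% hematocrit, 0.05% parasitemia final were treated 96 hours at 37 C under 5% CO2, and luminescence was read.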
Shiga inhibitor: blocks Shiga toxin action in Vero cells; Vero cells, Shiga toxin protein synthesis inhibition reporter; inhibition, % at 38.7 µM; 290,000 tested, 9.2% active; in the data active = inhibition mostly above about 28%, no sharp cut-off; inactive = mostly below about 43%; also: 0% is about no effect
AMA1-RON2 inh: inhibitors of Plasmodium falciparum AMA1-RON2 interaction | 360,000 tested, 0.2% active | AlphaScreen AMA1-biotinylated RON2 peptide binding | Potency, µM (highest dose often 58.2 µM), for the others: at the top dose activity change, negative = inhibition, usual class: inhibitors | AID 720542;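 also: potency is read from the fitted curve at half-maximal effect; 0% = vehicle wells and -100% = peptide control; nearly all actives have a fitted effect of over 45% in size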
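AMA1 (3D7) with his tag at 25 nM final met compounds first, then biotinylated RON2 peptide at 25 nM; detection used donor plus acceptor beads, 10 µg/mL apiece, read by AlphaScreen after 30 min at room temperature.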
Cycloheximide cs: counter-screen hit for Shiga toxin inhibitors, cycloheximide; cell reporter, cycloheximide protein synthesis inhibition counterscreen; AID 2314; 300,000 tested, 12% active; max response, %; in the data active = max response mostly above about 13%, no sharp cut-off; inactive = mostly below about 14%; also: read at 38.3 µM for the half of the compounds with a filed dose; 0% is about no effect
Pf growth 48h: P. falciparum growth inhibition at 48 hours (one generation); P. falciparum luciferase growth in erythrocytes, 48 h; Potency, µM (highest dose often 28.7 µM), inactives show at the highest dose activity change, negative = inhibition, actives largely listed as inhibitors; 310,000 tested, 5.9% active; AID 504832; also: potency is read from the fitted curve at half-maximal effect; % is scaled to controls: 0 for no effect and ±100 for the full control effect
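In quantitative HTS format, infected erythrocytes bearing luciferase-reporter parasites were treated for a single generation at 37 C. Luminescence after adding detection reagent served as the growth measure.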
HCV inhibitor: HCV inhibition | Huh7.5.1 HCVcc-Cre infection, luciferase reporter, 44 h | Potency, µM (top dose mostly 41.8 µM), without a hit: at the top dose activity change, negative = inhibition, most hits filed as inhibitors | 340,000 tested, 3.4% active | AID 651820; also: potency is read from the fitted curve at half-maximal effect; % is scaled to controls: 0 for no effect and ±100 for the full control effect
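Seed cells (1,000/well) for 4 h; treat with compound and infect with HCVcc-Cre, moi about 0.5. Incubate 44 h, then detect luciferase activity.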
An asterisk follows results filed as active; u = inconclusive; x = no result given; + = active, no number; [ ] = dose if it differs, or a comment. Unless noted, calls follow the shape of the dose curve; as a rule, active = well fitted curve in the direction sought with a large enough effect; inconclusive = small, poorly fitted or top-dose-only effect, or another doubt; inactive = no such curve, though single readings can be large; an effect the other way counts as inactive or inconclusive.

SMILES	Pf growth 96h	Shiga inhibitor	AMA1-RON2 inh	Cycloheximide cs	Pf growth 48h	HCV inhibitor
O=C(NCCCN1CCCC1=O)Nc1ccc([N+](=O)[O-])cc1	u	43	1%	18*	-23%	8%
Cc1ccc(NS(=O)(=O)c2ccc(NC(=O)c3cccc(NC(=O)C(C)C)c3)cc2)cc1	1.7µM*	-2	-12%	-2	17%	10µM*
CC(=O)c1c(Nc2ccc3c(c2)OCCO3)oc(C)cc1=O	u	118*	-2%	52*	x	13%
CC1=C(C(=O)N(C(C)C)C(C)C)CC(CC(=O)NC(c2ccccc2)c2ccccc2)C(=O)N1CCCN1CCCC1=O (centres undefined)	x	x	3%	x	x	x
CC(C)CCN=Cc1c(O)n(-c2ccccc2)c(=O)c2ccccc12	u	-14	-24%	-3	x	0%
CC1(C)CC(=O)C=C(N2CCN(C3=CC(=O)CC(C)(C)C3)CC2)C1	x	44	x	-1	40%	x
CCCCCc1cc(=O)oc2c(C(CCN3CCCC(C)C3)c3ccc(N(C)C)cc3)c(OC)cc(OC)c12 (centres undefined)	8.3µM*	2	14µM*	-3	u	-15%
COc1ccc(-n2c(C)cc(/C=N/Nc3nc(N4CCOCC4)nc(N4CCOCC4)n3)c2C)cc1	u	-11	8%	-4	u	-29%
O=C(NCc1c(O)ccc2ccccc12)c1ccccc1	10µM*	11	-7%	2	u	-17%
COc1cc(OC)cc(-c2nnc3n2N=C(c2cc(OC)ccc2OC)CS3)c1	x	-6	x	-2	x	x
CCOc1ccc(N(C)S(=O)(=O)c2ccc3[nH]cc(C(=O)NCC4CCCO4)c(=O)c3c2)cc1 (centres undefined)	u	-7	-2%	1	13µM*	0%
CCOC(=O)C1(Cc2ccc(OC)cc2)CCN(C(=O)c2cc3ccccc3[nH]2)CC1	33%	118*	-6%	54*	13%	u
CCCNC1=C(C)C(=O)C2=C(C1=O)C(COC(N)=O)[C@]1(OC)C3NC3CN21 (some centres undefined)	0.19µM*	-7	-20%	-2	1.3µM*	u
CCOC(=O)C1=C(C)NC2=C(C(=O)CCC2)C1c1coc2ccccc2c1=O (centres undefined)	12µM*	6	1%	-3	x	-7%
c1ccc2oc(-c3[nH]ncc3CN3CCSCC3)cc2c1	-4%	-9	-4%	0	-2%	-2%
CN1CCN(C(=O)C2=C[C@H](c3ccccc3)C[C@H](OCc3ccc(CO)cc3)O2)CC1	7%	1	1%	7.5*	u	13%
CSc1ccc(/C=N/NC(=O)c2ccc(C)c(C)c2)cc1	-12%	52*	-2%	44*	30%	-16%
Cc1ccc(NC(=O)C(=O)NCCCN2CCOCC2)c(C)c1	-3%	16	-5%	3	0%	9%
COc1ccc(NC(=O)CN(C)C(=O)c2ccc(NS(=O)(=O)c3cccc([N+](=O)[O-])c3)cc2)cc1	-2%	x	-2%	x	-25%	-3%
CN(CC/C=C1/c2ccccc2CSc2ccccc21)CCCO	13µM*	-4	17%	-7	12µM*	u
COc1ccc(C(=O)N/N=C(\C)c2cccc(NC(=O)c3ccc(F)cc3)c2)c(OC)c1	-17%	15	-13%	26*	0%	u
O=C(c1cc(COc2ccc(F)c(F)c2)on1)N1CCN(C2CCCCC2)C(=O)C1	-15%	59	-2%	31*	u	-14%
CN(C(=O)CN1CCN(c2cc(-c3cccc4oc5ccccc5c34)ncn2)CC1)c1ccccc1	x	x	-5%	x	x	x
Cc1ccc(-c2csc(N)n2)s1	174%	50	4%	23*	90%	0%
Cc1ccsc1C(=O)Nc1ccc2c(c1)OCCO2	181%	27*	-6%	29*	202%	0%
SMILES	Pf growth 96h	Shiga inhibitor	AMA1-RON2 inh	Cycloheximide cs	Pf growth 48h	HCV inhibitor
Cc1nn2c(NCc3ccccn3)cc(C(C)(C)C)nc2c1-c1ccccc1	2.9µM*	-11	64%	-3	4.7µM*	2.5µM*
Cn1nc(C(=O)NCc2ccc(F)cc2)c2c1-c1ccccc1S(=O)(=O)C2	9%	20	3%	-3	-15%	14µM*
c1ccc(CNc2c3c(nc4ncnn24)CCCC3)nc1	8.3µM*	-3	109%	-1	7%	5%
Cc1cc(C)n(-c2ccc(C(=O)Nc3ccc4c(c3)OCO4)cc2)n1	-16%	26	-1%	15	x	u
O=C(CN1C(=O)/C(=C2/SC(=S)N(CCS(=O)(=O)O)C2=O)c2ccccc21)Nc1cccc(Br)c1	x	x	-25%	x	x	16%
c1ccc(-c2nnc(-c3ccccc3)o2)cc1	144%	85*	8%	31*	234%	-5%
Fc1ccc(-c2csc3ncnc(N4CCN(c5ccccc5)CC4)c23)cc1	5.9µM*	-8	-8%	-4	12µM*	-14%
CCc1ccc(O)c(N=Cc2ccccc2O)c1	x	71*	30%	15*	u	2%
CC(C)(C)OC(=O)N1CCCC(C(=O)Nc2cccc(C(=O)NCCCc3ccccc3)c2)C1 (centres undefined)	x	x	-1%	x	x	u
c1ccc(-c2nnc(SCc3ccncc3)o2)cc1	x	x	11%	x	x	x
CCCC(C(=O)Nc1ccc(S(=O)(=O)N2CCOCC2)cc1)c1ccccc1 (centres undefined)	9.3µM*	x	-5%	x	13µM*	10%
Cn1cc(C=O)c2cc(F)ccc21	28%	-3	-1%	-1	9%	9%
COc1ccc(OCC(=O)NNc2nc3ccccc3s2)cc1	29%	77*	35%	44*	20%	-7%
C[C@H](NC(=O)N1CCC(Cc2ccccc2)CC1)C(=O)O	-4%	-2	5%	-7	6%	5%
COc1ccc(NC(=O)CSc2ncc(-c3ccc(F)cc3)n2Cc2ccco2)cc1	12µM*	11	u	-3	15µM*	u
O=C(Nc1ccc2oc(-c3ccncc3)nc2c1)c1ccco1	18%	48	-10%	27*	u	-8%
CC1CCCN(CCCNC(=O)c2ccc3c(c2)N(Cc2cccc(Cl)c2)C(=O)c2ccccc2S3=O)C1 (centres undefined)	x	x	-5%	x	x	x
COc1cccc(-c2cc(=O)[nH][nH]2)c1	29%	24	-12%	22*	27%	21%
CN(C)CCNC(=O)C(=O)Nc1cc2c3c(c1)CCN3C(=O)CC2	18%	-3	2%	-3	19%	4%
CC(C)(C)NC(=O)C(=O)NNC(=O)c1cccc(F)c1	70%	44	71%	38*	166%	23%
CCn1nnnc1SCC(=O)c1ccc(NC(C)=O)cc1	x	23	5%	22	36%	-11%
Oc1ccc2c3c1O[C@H]1[C@@H](O)CC[C@@]4(O)C(C2)N(CC2CCC2)CCC314 (some centres undefined)	3.4µM*	x	x	x	u	x
CN(C)c1ccc(P(=O)(OCc2ccccc2)C(O)c2ccc(Cl)cc2)cc1 (centres undefined)	u	-6	2%	1	u	-6%
